Assay results reported in PubChem BioAssay AID1347420 (Sanford-Burnham Center for Chemical Genomics, 2020).
Screen size: about 1,300 compounds; about 980 (75%) were called active. Inconclusive results (about 4%) are left out. The list shows a part of the results.

What follows are molecules tested against Sulfhydryl oxidase 1 (Homo sapiens) (UniProt O00391) (assay: inhibition of human sulfhydryl oxidase QSOX1 – biochemical, HyperBlu H2O2 luminescence, HTS, primary screen (AID 1347420; further: values above 100% were filed as inconclusive)). Conditions: recombinant QSOX1, HyperBlu H2O2 luminescence; at 12.5 µM; active compounds read high; active = any value above zero.
Sulfhydryl oxidase 1 (Homo sapiens), sequence (O00391 whole entry, looked up): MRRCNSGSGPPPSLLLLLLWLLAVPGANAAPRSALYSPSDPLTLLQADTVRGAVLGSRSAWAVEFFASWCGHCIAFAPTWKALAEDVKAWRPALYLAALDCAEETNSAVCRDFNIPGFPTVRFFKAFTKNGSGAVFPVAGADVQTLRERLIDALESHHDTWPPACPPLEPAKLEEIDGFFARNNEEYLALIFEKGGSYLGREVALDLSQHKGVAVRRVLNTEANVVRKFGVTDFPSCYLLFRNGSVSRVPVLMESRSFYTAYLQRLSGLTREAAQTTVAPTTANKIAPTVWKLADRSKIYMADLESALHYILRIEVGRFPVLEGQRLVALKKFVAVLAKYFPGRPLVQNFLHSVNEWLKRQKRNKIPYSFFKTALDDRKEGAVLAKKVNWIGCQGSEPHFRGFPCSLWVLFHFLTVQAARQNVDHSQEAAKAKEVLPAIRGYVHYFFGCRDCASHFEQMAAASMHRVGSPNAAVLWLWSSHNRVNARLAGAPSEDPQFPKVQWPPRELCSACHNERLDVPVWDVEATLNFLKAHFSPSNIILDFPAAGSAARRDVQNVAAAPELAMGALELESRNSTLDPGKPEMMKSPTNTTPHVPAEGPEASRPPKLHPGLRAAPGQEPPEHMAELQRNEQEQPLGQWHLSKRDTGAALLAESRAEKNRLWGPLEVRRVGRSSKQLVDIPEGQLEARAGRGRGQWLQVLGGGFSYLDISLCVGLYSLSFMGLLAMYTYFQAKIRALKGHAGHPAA

inhibition, inactive:
O=C1NC(=O)/C(=C/c2ccc(-c3ccc(F)cc3O)o2)S1 0%, O=C(O)CCc1nc(-c2ccccc2)c(-c2ccccc2)o1 -0.1%, CC(=O)[C@H]1CC[C+]2C3CC=C4C[C@@H](OS(=O)(=O)[O-])CC[C@]4(C)C3CC[C@@]21C (stereo partly drawn) -11.2%, C[C@H]1CC2C3CCC4=CC(=O)C=C[C@]4(C)[C@@]3(Cl)[C@@H](O)C[C@]2(C)[C@@]1(O)C(=O)CO (stereo partly drawn) -10.3%, NCC1OC(O[C@@H]2[C@H](O)C(OC3C(O)C(N)CC(N)C3OC3OC(CO)C(O)C(O)C3N)O[C@@H]2CO)C(N)C(O)C1O (stereo partly drawn) -0.2%, Nc1ncnc2nc(-c3ccc(N4CCOCC4)nc3)cc(-c3cccc(Br)c3)c12 -3%, O=C(O)/C=C/C(O)c1ccc(Cl)cc1 (stereo not drawn) -40.2%, CC(C)Cn1c(=O)n(C)c(=O)c2[nH]cnc21 -4.6%, O=P(O)(O)C(Cl)(Cl)P(=O)(O)O -4.1%, N[C@@H](Cc1ccc(F)cc1)C(=O)O -2.9%, c1ccc(C2CN3CCSC3=N2)cc1 (stereo not drawn) -12.3%, CC(C)(CO)Cc1cc(C(C)(C)C)c(O)c(C(C)(C)C)c1 -2.3%, C=C[C@@]1(C)CC(=O)[C@]2(O)[C@@]3(C)[C@H](O)CCC(C)(C)[C@@H]3[C@H](O)[C@H](OC(C)=O)[C@@]2(C)O1 -4.2%, C[C@]12CCC(=O)C=C1CC[C@@H]1[C@@H]2C(=O)C[C@@]2(C)[C@H]1CC[C@]2(O)C(=O)CO -1.4%

inhibition, active:
COc1cc2nc(N3CCN(C(=O)c4ccco4)CC3)nc(N)c2cc1OC 5.9%, OCC1O[C@H](O)C(Cl)C(O)C1O (stereo partly drawn) 23.9%, CC(C)COCC(CN(Cc1ccccc1)c1ccccc1)N1CCCC1 (stereo not drawn) 40.1%, NCCc1cnc[nH]1 10.9%, CCn1c(=O)[nH]c2cc(Cl)c(Cl)cc21 20.4%, CC(C)Cc1ccc([C@H](C)C(=O)O)cc1 5.1%, NCCC1CCCC(CCN)N1 (stereo not drawn) 6.6%, CCCCCCCC/C=C\CCCCCCCC(=O)NCc1ccc(O)c(OC)c1 8%, N[C@@H](Cc1c[nH]c2ccccc12)C(=O)O 3.4%, CCCCCCCCCCCCCCCCCCNC(=O)OCC(COP(=O)([O-])OCC[n+]1ccsc1)OC (stereo not drawn) 10.6%, COc1ccccc1N1CCN(CCN(C(=O)C2CCCCC2)c2ccccn2)CC1 40.4%, COc1ccc([C@@H]2Sc3ccccc3N(CCN(C)C)C(=O)[C@@H]2OC(C)=O)cc1 10.6%, CCCn1cnc2c1c(=O)n(CCCCC(C)=O)c(=O)n2C 5.2%, CC(N)(C(=O)O)c1ccc(C(=O)O)cc1 (stereo not drawn) 10.5%, CN1C(=O)CC[C@H]1c1cccnc1 3.9%, N[C@@H](COP(=O)(O)O)C(=O)O 1.7%, CCOC(=O)C1=C(C)NC(C)=C(C(=O)OC)C1c1cccc(Cl)c1Cl (stereo not drawn) 6.3%, Nc1ncnc2c1c(I)cn2[C@@H]1C[C@H](N)[C@@H](O)[C@H]1O 22.5%, CC(C)ON([C@@H](C(=O)NO)C(C)C)S(=O)(=O)c1ccc(-c2ccccc2)cc1 8.1%, CCCc1c(OCCCOc2ccc(OCC(=O)O)cc2)ccc(C(C)=O)c1O 17.6%, NCC(O)C1CCCCCCC1 (stereo not drawn) 18.4%, CN1C2CCC1CC(OC(=O)C(CO)c1ccccc1)C2 (stereo not drawn) 0.4%, CCN(CC)CCCC(C)Nc1ccnc2cc(Cl)ccc12 (stereo not drawn) 4.6%, COc1cccc(OC)c1OCCNCC1COc2ccccc2O1 (stereo not drawn) 23.5%, CNc1ncnc2c1ncn2[C@@H]1O[C@H](CO)[C@H](O)C1O (stereo partly drawn) 12%, O=S(=O)(c1cccc2c(I)cccc12)N1CCCNCC1 6%, N[C@@H](CCCC(=O)O)C(=O)O 16.9%, Fc1ccc(C(OCCCc2cnc[nH]2)c2ccc(F)cc2)cc1 10.8%, Nc1nc2c(ncn2COCCO)c(=O)[nH]1 19.3%, O=C(CCc1ccc(O)cc1)c1c(O)cc(O)cc1O 35.5%, N=c1nc(N2CCCCC2)cc(N)n1O 1.6%, OC[C@H]1O[C@@H](n2cnc3c(NC4CCCCC4)ncnc32)[C@H](O)[C@@H]1O 19.1%, Ic1ccc(N2CCN(Cc3c[nH]c4ncccc34)CC2)cc1 23.8%, CCN1CCC[C@H]1CNC(=O)c1c(O)c(Cl)cc(Cl)c1OC 14.4%, COC(=O)C1=C(C)NC(C)=C([N+](=O)[O-])C1c1ccccc1C(F)(F)F (stereo not drawn) 59.9%, CCOC(=O)N1CCN(/[N+]([O-])=N/Oc2ccc([N+](=O)[O-])cc2[N+](=O)[O-])CC1 73.3%, Nc1nc2ccc(OC(F)(F)F)cc2s1 7.2%, O=C(O)/C=C/c1ccc(O)c(O)c1 74.3%, Nc1ncnc2c1c(-c1ccc(Oc3ccccc3)cc1)cn2C1CCCC1 7.6%, C[C@]12CC[C@@H]3c4ccc(O)cc4CC[C@H]3[C@@H]1CCC2=O 22.4%, CC(C)C(=O)Nc1ccc([N+](=O)[O-])c(C(F)(F)F)c1 4.7%, O=C(O)[C@@H]1C[C@@H](C(=O)O)N1 4.5%, c1ccc2c(c1)CCC[C@H]2Nc1nc2ccccc2[nH]1 61.9%, CC1=C(C(=O)O)N2C(=O)[C@@H](NC(=O)C(N)C3=CCC=CC3)[C@H]2SC1 (stereo partly drawn) 20.2%, CCN(CC)CCNC(=O)c1ccc(NS(C)(=O)=O)cc1 9.7%, CN(C)CCOC(C)(c1ccccc1)c1ccccn1 (stereo not drawn) 6.5%, CC1CC2C3CCC4=CC(=O)C=C[C@]4(C)[C@@]3(F)[C@@H](O)C[C@]2(C)[C@@]1(O)C(=O)CO (stereo partly drawn) 11.4%, O=C(O)CN(CCN(CC(=O)O)CC(=O)O)CCN(CC(=O)O)CC(=O)O 25.6%, CC(=O)SC1CC2=CC(=O)CC[C@]2(C)C2CC[C@@]3(C)C(CC[C@@]34CCC(=O)O4)C12 (stereo partly drawn) 5.4%
